Among all 310,000 compounds or so, about 1,500 (0.48%) were called active. What follows is part of a selection rich in actives, with near analogues and random picks from the rest. Unmarked numbers belong to inactive results.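 Rule for the calls: active = binding more than 3 SD below its plate's average and above zero; inconclusive = below that plate limit but binding exactly zero; inactive = the rest.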
Target: Desmoglein-3 (Homo sapiens) (UniProt P32926)
Experiment: inhibitors of pemphigus antibody binding to DSG3, primary screen, biochemical, bead-based, flow cytometry, scFv-GFP (AID 588358);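 note: hits lower antibody fragment binding to DSG3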
Settings: DSG3-coupled beads, scFv-anti-DSG3-GFP binding, at 10 µM, hits give low values

Desmoglein-3 (Homo sapiens), sequence (P32926 whole entry, looked up, the tested form may be a part): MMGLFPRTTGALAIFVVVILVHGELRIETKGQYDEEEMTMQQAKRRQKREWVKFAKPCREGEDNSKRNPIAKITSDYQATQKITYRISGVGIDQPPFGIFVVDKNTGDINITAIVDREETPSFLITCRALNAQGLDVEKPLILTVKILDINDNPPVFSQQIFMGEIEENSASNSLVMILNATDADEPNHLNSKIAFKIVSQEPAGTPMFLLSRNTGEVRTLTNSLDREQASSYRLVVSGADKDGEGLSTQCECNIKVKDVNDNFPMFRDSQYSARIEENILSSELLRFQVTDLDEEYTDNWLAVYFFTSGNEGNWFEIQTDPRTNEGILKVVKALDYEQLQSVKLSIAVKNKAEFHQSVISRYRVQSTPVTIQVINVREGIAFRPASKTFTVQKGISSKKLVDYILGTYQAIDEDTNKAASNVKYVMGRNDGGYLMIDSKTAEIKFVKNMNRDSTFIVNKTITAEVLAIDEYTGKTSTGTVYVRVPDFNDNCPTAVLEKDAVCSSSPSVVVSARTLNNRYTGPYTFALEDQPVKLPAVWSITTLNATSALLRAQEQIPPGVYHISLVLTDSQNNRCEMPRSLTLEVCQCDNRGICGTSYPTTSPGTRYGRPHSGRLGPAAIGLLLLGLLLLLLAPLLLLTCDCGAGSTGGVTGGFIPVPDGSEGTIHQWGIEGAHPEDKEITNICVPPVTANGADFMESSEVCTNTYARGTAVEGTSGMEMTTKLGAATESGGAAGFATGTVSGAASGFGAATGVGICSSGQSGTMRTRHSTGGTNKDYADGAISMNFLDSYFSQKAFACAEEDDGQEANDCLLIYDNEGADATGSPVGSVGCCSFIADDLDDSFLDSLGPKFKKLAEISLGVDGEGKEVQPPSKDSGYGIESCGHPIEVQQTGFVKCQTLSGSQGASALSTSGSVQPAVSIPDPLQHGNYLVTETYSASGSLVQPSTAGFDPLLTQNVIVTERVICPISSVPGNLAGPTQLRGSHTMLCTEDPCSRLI

Structure (SMILES)	binding (percent of control)
CC(=O)Nc1cccc(Nc2nc(-c3cccs3)nc3ccccc23)c1	64.6% (active)
COc1ccc([C@H]2N[C@]3(CCCN(CC4CCCCC4)C3=O)[C@H]3C(=O)N(C)C(=O)[C@@H]23)cc1	106%
CCOC(=O)c1c(S(=O)(=O)NCC(=O)Nc2ccc(C)cc2)c(C)n(C)c1C	97.8%
CC(C)[C@H](NC(=O)c1ccccc1F)C(=O)Nc1cccc(S(=O)(=O)N2CCOCC2)c1	107%
O=C(O)c1ccc(S(=O)(=O)c2ccccc2)s1	123%
COc1ccc(-c2cc(C(=O)NCCCn3ccnc3)no2)cc1	104%
CCc1ccc(NC(=O)Cn2nnc(C(=O)NCc3ccc(OC)cc3)c2N)cc1	106%
O=S(=O)(c1ccc(-c2ccccc2)cc1)N1CCCC1	95.9%
Cc1ccc(NC(=O)COc2coc(CN3CCc4ccccc4C3)cc2=O)cc1Cl	85.8% (active)
O=C(COc1ccc(S(=O)(=O)N2CCCC2)cc1[N+](=O)[O-])N1CCCCC1	92.6%
CCN(CC(=O)Nc1ccc(NC(C)=O)cc1)C(=O)C1CC(=O)N(c2ccc3c(c2)OCCO3)C1 (stereo not drawn)	102%
COc1cccc(/C=N\Nc2nncc(-c3ccccc3)n2)c1	90.1% (active)
Cc1cccc(C(=O)NC2CCN(CC(=O)Nc3cccc(Cl)c3)CC2)c1	92.9%
c1ccc(-c2cc(-c3ccccc3)[nH]n2)cc1	95%
O=C(OCc1cn([C@H]2C[C@H](c3ccccc3)N(C(=O)c3cccs3)C[C@@H]2O)nn1)c1ccccc1	106%
Cc1ccc2c(cnn2C(=O)CCC(=O)NC2CCCC2)c1	53% (active)
O=C(NCCS(=O)(=O)N1CCN(c2ccccc2)CC1)c1cc(=O)c2ccccc2o1	99.7%
COC(=O)Cn1c(=NC(=O)c2cc(OC)c(OC)c(OC)c2)sc2cc(OC)ccc21	88.6% (active)
COc1cccc(C(=O)Nc2nnc(S(=O)(=O)N3CCCCC3)s2)c1	99.3%
CCCCCCn1c(=O)n2n(c1=O)C[C@]1(OC(=O)NCc3ccc(OC)c(OC)c3)CN(S(=O)(=O)c3ccc(C)cc3)C[C@]1(O)C2	108%
NC(=S)NN=Cc1ccc(OC(=O)COc2cc(Cl)c(Cl)cc2Cl)cn1	102%
Cc1ccc(Oc2cnn(-c3ccccc3)c(=O)c2Br)cc1	117%
CCOC(=O)c1c(NC(=S)SC)sc(C(=O)N2CCc3ccccc3C2)c1C	100%
O=C(O)c1ccc(NN=CC2=C(N3CCOCC3)/C(=C/c3ccccc3)CC2)cc1	109%
COc1cc2ccccc2cc1C(=O)Nc1ccc(NC(=O)c2cccs2)cc1	87.2%

Structure (SMILES)	binding (percent of control)
N#CCCN(C(=S)Nc1ccc(Cl)c(Cl)c1)C1CCCCC1	105%
C[C@@H]1CN([C@@H](C)CO)C(=O)CCCn2nncc2CO[C@H]1CN(C)Cc1ccc(C(F)(F)F)cc1	103%
CC1(c2cccc(Br)c2)NC(=O)N(CC(=O)NCCC2=CCCCC2)C1=O (stereo not drawn)	99.5%
COc1ccc(Cl)cc1NC(=O)CN(C)C(=O)c1cn(-c2ccccc2)nc1-c1cccs1	112%
O=C(Nc1cccnc1Cl)c1cc(-c2ccccc2O)on1	92.4%
O=C(N/N=C/c1ccc([N+](=O)[O-])cc1)C(=O)N1CCCC1	-16.9% (active)
COc1ccc(-c2nn(-c3ccccc3)cc2/C=C2/SC(=S)N(CCCC(=O)O)C2=O)c(C)c1	104%
O=S1(=O)CCN(Cc2ccccc2)CC1	96.1%
Cc1ccc(NC(=O)c2cc3ccccc3o2)cc1	110%
O=C(c1ccc(CSc2ccccc2)cc1)N1CCCCCC1	105%
Cc1cc(C)c([N+](=O)[O-])cc1-c1ccc(/C=N/NC(=O)c2nonc2N)o1	87.1% (active)
Cc1ccc(C(=O)N2CCCc3ccccc32)c(Cl)c1	104%
COc1cccc(NC(=O)CN(C)C(=O)c2cc(Cl)nc3ccccc23)c1	80.8% (active)
CCOC(=O)c1cccc(NS(=O)(=O)c2c(C(=O)N3CCCCCC3)c(C)n(C)c2C)c1	99.4%
COc1ccc(N2C(=O)CC(SC(C)C)C2=O)cc1 (stereo not drawn)	68% (active)
CCOc1cc(N2CCOCC2)c(OCC)cc1NC(=O)C1=NN(c2cccc(C)c2)C(=O)CC1	102%
CCOc1cc(N2CCOCC2)c(OCC)cc1NC(=O)c1ccc(C)s1	72.7% (active)
COc1cccc(-c2nc(CS(=O)CC(=O)NCc3ccc(F)cc3)c(C)o2)c1 (stereo not drawn)	93.3%
CC1CCCC(NC(=O)COC(=O)c2ccccc2C(=O)N(C)C2CCCCC2)C1C (stereo not drawn)	98.5%
COc1ccc(-c2nc(CS(=O)CC(=O)NCc3ccccc3)c(C)o2)cc1OC (stereo not drawn)	97.4%
Cc1cc2cc(CNC(=O)c3ccc(S(=O)(=O)N4CCOCC4)cc3)ccc2[nH]1	95.4%
CC(CNS(=O)(=O)c1ccc(Br)cc1)CN(C)C (stereo not drawn)	102%
Cc1ccc(/C=N/NC(=O)c2cc3ccccc3cc2O)o1	111%
OCC1OC(n2cnc3c(N4CCCC4)ncnc32)C(O)C1O (stereo not drawn)	102%
CC(=O)c1c(C)n(-c2ccc(N(C)C)cc2)c2ccc(OCC(N)=O)cc12	96.5%

Structure (SMILES)	binding (percent of control)
N#Cc1ccc(COC(=O)Cn2nnc(-c3ccccc3)n2)cc1	-1.31% (active)
Cc1ccc(S(=O)(=O)N2CCCCC2)cc1NC(=O)c1cccnc1	103%
Cc1ccc(-c2ccc(CN3C(C)C(=O)N(Cc4cn(CCC5OCCCO5)nn4)CCS3(=O)=O)cc2)cc1 (stereo not drawn)	104%
Cc1ccnc(SC2CC(=O)N(c3ccccc3)C2=O)n1 (stereo not drawn)	95.7%
Cc1cccc(C(=O)Nc2nnc(S(=O)(=O)N3CCCCCC3)s2)c1	29.9% (active)
COc1ccc(C(=O)CCC(=O)Nc2ccc(Cl)cc2)cc1	102%
CCOC(=O)c1cc(-c2sc(NC(=O)c3ccccc3)nc2C)n(-c2ccc(Br)cc2)n1	102%
O=C(Nc1nnc(S(=O)(=O)N2CCCCCC2)s1)c1cccc(Br)c1	102%
CC(=O)Nc1c(-c2ccc(C)cc2)nc2ccc(Cl)cn12	98.5%
O=C(CC(CC(=O)c1ccccc1)c1ccco1)c1ccccc1	99.4%
Cc1cc2nc3c(=O)n(Cc4ccccc4)c(=O)[nH]c3nc2cc1N	99.2%
Fc1ccccc1/C=N/n1c(-c2cccnc2)n[nH]c1=S	104%
Cn1c(=O)[nH]c(=O)c2c1[nH]c(=S)n2Cc1ccccc1	99.1%
O=C(c1ccc(N2CCCC2=O)cc1)N1CCN(c2ccc(C(F)(F)F)cc2[N+](=O)[O-])CC1	99%
COC(=O)c1sccc1NC(=O)c1cc(OC)c(OC)c(OC)c1	81.8%
O=S(=O)(NCc1ccccc1)c1ccc(S(=O)(=O)N2CCCC2)cc1	7.03% (active)
C[C@H](CO)N1C[C@H](C)[C@H](CN(C)C(=O)c2ccncc2)OCc2ccccc2-c2c(n(C)c3ccccc23)C1=O	103%
CN(C)c1ccc(CSc2ccccc2)cc1	-6.16% (active)
Cc1cc(C)c2cc(C#N)c(N3CCNCC3)nc2c1	105%
COc1cc(C)c(CN2CCN(C(=O)CCC(=O)c3ccc(C)s3)CC2)cc1OC	98.2%
CCOC(=O)C1CCN(C(=O)/C=C/c2cc(OC)c(OC)c(OC)c2)CC1	101%
COc1ccc(CCC(=O)N2CCN(S(=O)(=O)c3ccc(OC)cc3)CC2)cc1	96.6%
O=C(c1cc(-c2ccc(Cl)cc2)on1)N1CCN(c2ccccc2)CC1	24.2% (active)
Cc1cnc(C(=O)OCC(=O)NCCCc2ccccc2)cn1	104%
O=C(CC(=O)c1cccnc1)c1ccccc1	66.2% (active)

Structure (SMILES)	binding (percent of control)
COCCn1c(SCC(=O)Nc2ccc(F)cc2F)nc2c(c1=O)SCC2	103%
COc1ccccc1NC(=O)C(CC(=O)O)Cc1cc(C)cc(C)c1 (stereo not drawn)	96.8%
O=C(CSc1ncn[nH]1)Nc1nc2c(F)c(F)c(F)cc2s1	94%
Cc1cccc(OCCNC(=O)CSc2ccc(C(F)(F)F)cc2[N+](=O)[O-])c1	114%
CCOC(=O)c1cc2cc3ccccc3cc2oc1=O	105%
CCN(CC)C(=O)C(C)N1c2cccc3cccc(c23)S1(=O)=O (stereo not drawn)	98.7%
O=C(CSc1ccc(-c2ccc(-n3cccn3)cc2)nn1)Nc1ccc([N+](=O)[O-])cc1	89.5% (active)
COc1ccc(N2CCN(c3ccc([N+](=O)[O-])cc3Cl)CC2)cc1	-9.48% (active)
C=CCNC(=O)c1cc(-c2ccccc2O)on1	79.7% (active)
COc1ccc(NC(=O)C2CCC(CNC(=O)[C@@H]3Cc4ccccc4CN3)CC2)cc1 (stereo partly drawn)	104%
Cc1ccc(Cc2c(-c3ccccc3)nc3ccc(Cl)cn23)cc1	105%
COc1ccc2c(c1)c1ncn(Cc3ccccn3)c(=O)c1n2C	112%
COc1ccc(CN2C(=O)C(CC(=O)NC3CCCCC3)CC(C(=O)N3CCOCC3)=C2C)cc1 (stereo not drawn)	102%
CCCCN(C(C)=O)c1ccc2c(c1)C1CC2CCN1Cc1ccccc1 (stereo not drawn)	101%
COc1ccc(CCNC(=O)/C(C#N)=C2\N=C(NC(=O)c3cccs3)c3ccccc32)cc1	81.2% (active)
CN(C(=O)COC(=O)c1nc(Cl)ccc1Cl)C1CCS(=O)(=O)C1 (stereo not drawn)	109%
CN(C(=O)COC(=O)c1cc(-c2ccco2)nc2ccccc12)C1CCS(=O)(=O)C1 (stereo not drawn)	59.4% (active)
Cc1ccc2nc(SCC(=O)NC3CCCC3)[nH]c2c1	81.4%
COc1ccc2nc(-c3ccccn3)ccc2c1	101%
C(=N\N1CCN(c2ccccn2)CC1)/C1=C(N2CCOCC2)C(=C/c2ccccc2)/CC1	109%
COc1cccc(/C=C2\SC(=S)N(CCCC(=O)N3CCOCC3)C2=O)c1	99.8%
CN(C)C(CNC(=O)c1cc(Br)c(Br)s1)c1ccco1 (stereo not drawn)	99.7%
COc1ccc(C(C)(C)C)cc1NC(=O)CN(C)C1=NS(=O)(=O)c2ccccc21	104%

Source: PubChem BioAssay AID588358 (NMMLSC, 2011)
